# Test results from PubChem BioAssay (Tox21).
# Where “and” joins values, the source holds several entries; their conditions need not be identical. Identical values can stand only once. Results filed as inconclusive are left out. The source holds several records for some structures; these can differ, active in one and inactive in another. Calls of active or inactive are those of the source. Unless noted, calls come from the whole dose curve; as a rule, active = well fitted cell-killing curve with a large enough effect in the repeat runs; inconclusive = weak or mixed curves; inactive = flat fitted curve, though single readings scatter.
# Experiment: qHTS assay to identify small molecule agonists of the progesterone receptor (PR) signaling pathway - cell viability counter screen (AID 1346799; calls by dose curve; note: nearly all actives have a fitted effect of over 45% in size)
# Details: PR-UAS-bla HEK293T viability, CellTiter-Glo luminescence, 16 h; series mostly up to 92.4 µM; activity change, negative = cytotoxicity: at the top concentration
# Method in brief: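 PR-UAS-bla HEK293T cells, 3,000 per well in medium with 2% charcoal-stripped FBS, were preincubated 6 hr at 37C, then exposed to compounds for 16 hr; viability was read as CellTiter-Glo luminescence after 30 min at room temperature.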
# % is set by controls: 0 for no effect and ±100 for the full control effect; potency is the fitted concentration of half-maximal effect.
Compound,"activity change, negative = cytotoxicity",Potency
NC(Cc1ccc(Cl)cc1)C(=O)O (centres undefined),-7.43% [at 0.349 µM] (inactive),
O=C1CC2(CCCC2)CC(=O)N1CCCCN1CCN(c2ncccn2)CC1,,5.45 µM (active) and inactive
Cc1ccc(-c2cc(C(F)(F)F)nn2-c2ccc(S(N)(=O)=O)cc2)cc1,,76.6 µM (active) and inactive
CC(=O)CC(=O)Nc1ccc2[nH]c(=O)[nH]c2c1,-7.78% (inactive),
c1ccc2cc3c(ccc4ccccc43)cc2c1,,inactive
Cc1c(O)cccc1C(=O)N[C@@H](CSc1ccccc1)[C@H](O)CN1C[C@H]2CCCC[C@H]2C[C@H]1C(=O)NC(C)(C)C,,26.6 µM (active)
O=C(O)c1cccc(C(=O)O)c1,,inactive
CCN1CCCC1CNC(=O)c1cc(S(=O)(=O)CC)c(N)cc1OC (centres undefined),10.8% [at 42.5 µM] (inactive),
CCC[C@H](N[C@@H](C)C(=O)N1[C@H](C(=O)O)C[C@@H]2CCCC[C@@H]21)C(=O)OCC,,inactive
CCCCCCCCCCCCc1ccccc1O,,53.8 µM (active) and 30.6 µM (active)
CC(C)(C)NCC(O)c1cc(O)cc(O)c1 (centres undefined),6.76% [at 42.5 µM] (inactive),

# Experiment: qHTS assay to identify small molecule antagonists of the TGF-beta/Smad signaling pathway - cell viability counter screen (AID 1346824); note: nearly all actives have a fitted effect of over 50% in size
# Details: SBE-bla HEK293T viability, CellTiter-Glo luminescence; series mostly up to 76.8 µM; viability change, negative = cytotoxic: at the top concentration
# Method in brief: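 SBE-bla HEK 293T cells were plated overnight at 37 C, then given compounds in DMSO plus TGF-beta1 (added as 0.25 ng/mL solution) for 5 hr. After the bla read, CellTiter-Glo was added to the same wells and luminescence read after 30 min at room temperature.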
Compound,"viability change, negative = cytotoxic",Potency
CC1COc2c(N3CCN(C)CC3)c(F)cc3c(=O)c(C(=O)O)cn1c23 (centres undefined),2.52% [at 35.3 µM] (inactive),
CCc1ccc(C(c2ccc(CC)cc2)C(Cl)Cl)cc1,-18.8% (inactive),
O=C(O)CP(=O)(O)O,-0.744% [at 35.3 µM] (inactive),
CCn1cc(C(=O)O)c(=O)c2cc(F)c(N3CCNC(C)C3)c(F)c21 (centres undefined),9.31% [at 35.3 µM] (inactive),
c1ccc2c(c1)-c1cccc3c1c-2cc1ccccc13,0.0121% (inactive),
NC(N)=Nc1nc(CSCC/C(N)=N/S(N)(=O)=O)cs1,,inactive
NCCO,,inactive
CCCCCCCCCCCCCC[P+](CCCC)(CCCC)CCCC,,10.9 µM (active) and 27.5 µM (active)
O=C(O)c1cn(-c2ccc(F)cc2)c2cc(N3CCNCC3)c(F)cc2c1=O,,inactive
CCCCC/C=C/CC1CC(=O)OC1=O (centres undefined),5.29% (inactive),
CCCC(=O)c1ccccc1,9.39% (inactive),
Cc1cc(C2(c3cc(C)c(O)cc3C)OS(=O)(=O)c3ccccc32)c(C)cc1O,,inactive
O=C(OCc1ccccc1)c1ccc(O)cc1,,inactive
CCC(C)(Oc1ccc(C2(c3ccc(OC(C)(CC)C(=O)O)cc3)CCCCC2)cc1)C(=O)O (centres undefined),-1.59% [at 35.3 µM] (inactive),
CCc1cc(C(C)(C)C)c(O)c(C(C)(C)C)c1,,inactive
CC(=O)CC(C)=O,2.45% (inactive),
NCCCCCC(=O)O,0.0685% [at 35.3 µM] (inactive),
NNCCc1ccccc1,,inactive
Nc1nc2ccccc2[nH]1,,inactive
O=C(Oc1ccccc1)c1ccccc1O,,inactive
CC(C)(c1ccccc1)c1ccc(Nc2ccc(C(C)(C)c3ccccc3)cc2)cc1,,inactive
NC(N)=NC(=O)Cc1c(Cl)cccc1Cl,-5.57% [at 35.3 µM] (inactive),
CC1=CC(=O)c2ccccc2C1=O,,49 µM (active)
COc1cc(C(=S)N2CCOCC2)ccc1O,3.96% [at 35.3 µM] (inactive),
CCCNC(C)C(=O)Nc1ccccc1C (centres undefined),1.66% [at 35.3 µM] (inactive),
CC(=O)O[C@]1(C(C)=O)CC[C@H]2[C@@H]3C[C@H](C)C4=CC(=O)CC[C@]4(C)[C@H]3CC[C@@]21C,,inactive
NC(Cc1ccc(Cl)cc1)C(=O)O (centres undefined),4.44% [at 0.29 µM] (inactive),
O=C1CC2(CCCC2)CC(=O)N1CCCCN1CCN(c2ncccn2)CC1,,inactive
